How the values were obtained:
Experiment in all cases: DAPPL (digital affinity profiling via proximity ligation, sequencing); 10 mM Tris-HCl pH 7.5, 50 mM NaCl, 1 mM DTT, 4% glycerol, room temperature, 30 min; GST-TFs on glutathione beads, 16-mer random dsDNA library, 0.1% formaldehyde crosslink after washing; high values mean tight binding
[1] = target: T1, FEV (Homo sapiens, UniProt Q99581 1-238); details: protein: recombinant; tags: N-terminal GST; dsDNA, one strand shown
T1 sequence: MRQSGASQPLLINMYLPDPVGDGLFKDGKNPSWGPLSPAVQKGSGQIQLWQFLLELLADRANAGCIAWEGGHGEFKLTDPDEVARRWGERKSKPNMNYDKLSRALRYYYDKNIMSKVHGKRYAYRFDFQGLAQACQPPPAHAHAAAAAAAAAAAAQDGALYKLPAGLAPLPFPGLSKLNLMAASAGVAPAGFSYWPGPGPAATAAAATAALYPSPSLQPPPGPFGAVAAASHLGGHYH
In short: (§1)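 Binding signal is each hexamer's read frequency for a factor divided by its frequency in the tag-only sample. The factors were GST-fused human transcription factors from yeast, captured on glutathione beads, DNA-barcoded and pooled with that sample. Pools were incubated with 200 nmole of a random double-stranded 16-mer DNA library in Tris/NaCl/DTT/glycerol buffer at room temperature for 30 min, then washed, crosslinked with 0.1% formaldehyde, proximity-ligated with BsaI/T4 ligase (1 h, 37 °C), PCR-amplified and sequenced on an Illumina NextSeq500.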

[2] = target: ETV5 (Homo sapiens, UniProt P41161 1-510); details: protein: recombinant; tags: N-terminal GST; dsDNA, one strand shown
In short: as §1

[3] = target: HSF1 (Homo sapiens, UniProt Q00613 1-529); details: protein: recombinant; tags: N-terminal GST; chain copies: 3; dsDNA, one strand shown
In short: as §1

[4] = target: ELF4 (Homo sapiens, UniProt Q99607 1-663); details: protein: recombinant; tags: N-terminal GST; dsDNA, one strand shown
In short: as §1

[5] = target: T2, ELK4 (Homo sapiens, UniProt P28324-2 1-405); details: protein: recombinant; tags: N-terminal GST; dsDNA, one strand shown
T2 sequence: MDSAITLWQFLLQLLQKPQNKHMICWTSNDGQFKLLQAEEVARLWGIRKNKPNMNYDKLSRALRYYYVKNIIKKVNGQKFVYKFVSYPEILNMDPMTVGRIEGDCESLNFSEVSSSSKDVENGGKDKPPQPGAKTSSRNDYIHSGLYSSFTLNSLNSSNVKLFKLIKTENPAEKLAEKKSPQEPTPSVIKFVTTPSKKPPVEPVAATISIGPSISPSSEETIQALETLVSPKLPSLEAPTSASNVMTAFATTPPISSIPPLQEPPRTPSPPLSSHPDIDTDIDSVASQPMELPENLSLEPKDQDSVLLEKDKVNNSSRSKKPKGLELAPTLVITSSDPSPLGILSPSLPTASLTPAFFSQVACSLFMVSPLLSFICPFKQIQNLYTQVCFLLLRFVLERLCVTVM
In short: as §1

[6] = target: T3, ETV2 (Homo sapiens, UniProt O00321 1-342); details: protein: recombinant; tags: N-terminal GST; dsDNA, one strand shown
T3 sequence: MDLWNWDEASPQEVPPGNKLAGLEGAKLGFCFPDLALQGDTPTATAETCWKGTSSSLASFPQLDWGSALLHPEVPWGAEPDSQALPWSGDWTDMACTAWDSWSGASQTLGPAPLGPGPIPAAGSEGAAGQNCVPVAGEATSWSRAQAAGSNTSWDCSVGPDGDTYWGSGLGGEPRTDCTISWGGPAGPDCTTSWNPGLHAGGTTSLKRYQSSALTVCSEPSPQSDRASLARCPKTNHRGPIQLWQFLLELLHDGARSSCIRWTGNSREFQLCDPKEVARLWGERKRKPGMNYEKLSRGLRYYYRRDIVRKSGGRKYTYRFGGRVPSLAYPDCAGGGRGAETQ
In short: as §1

[7] = target: T4, ELF3 (Homo sapiens, UniProt P78545 1-371); details: protein: recombinant; tags: N-terminal GST; dsDNA, one strand shown
T4 sequence: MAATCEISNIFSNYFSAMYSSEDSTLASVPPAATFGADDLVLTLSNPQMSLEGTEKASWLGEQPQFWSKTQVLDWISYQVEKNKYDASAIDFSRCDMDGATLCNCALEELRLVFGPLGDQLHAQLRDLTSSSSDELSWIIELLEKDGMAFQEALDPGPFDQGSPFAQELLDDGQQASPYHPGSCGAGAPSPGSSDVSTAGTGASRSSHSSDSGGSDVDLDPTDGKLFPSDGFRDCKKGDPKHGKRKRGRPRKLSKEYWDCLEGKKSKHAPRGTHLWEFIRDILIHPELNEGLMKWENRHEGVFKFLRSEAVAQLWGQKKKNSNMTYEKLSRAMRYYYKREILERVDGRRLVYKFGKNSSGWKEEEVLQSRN
In short: as §1

[8] = target: ETV1 (Homo sapiens, UniProt P50549 1-477); details: protein: recombinant; tags: N-terminal GST; dsDNA, one strand shown
In short: as §1

[9] = target: T5, ERF (Homo sapiens, UniProt P50548 1-548); details: protein: recombinant; tags: N-terminal GST; dsDNA, one strand shown
T5 sequence: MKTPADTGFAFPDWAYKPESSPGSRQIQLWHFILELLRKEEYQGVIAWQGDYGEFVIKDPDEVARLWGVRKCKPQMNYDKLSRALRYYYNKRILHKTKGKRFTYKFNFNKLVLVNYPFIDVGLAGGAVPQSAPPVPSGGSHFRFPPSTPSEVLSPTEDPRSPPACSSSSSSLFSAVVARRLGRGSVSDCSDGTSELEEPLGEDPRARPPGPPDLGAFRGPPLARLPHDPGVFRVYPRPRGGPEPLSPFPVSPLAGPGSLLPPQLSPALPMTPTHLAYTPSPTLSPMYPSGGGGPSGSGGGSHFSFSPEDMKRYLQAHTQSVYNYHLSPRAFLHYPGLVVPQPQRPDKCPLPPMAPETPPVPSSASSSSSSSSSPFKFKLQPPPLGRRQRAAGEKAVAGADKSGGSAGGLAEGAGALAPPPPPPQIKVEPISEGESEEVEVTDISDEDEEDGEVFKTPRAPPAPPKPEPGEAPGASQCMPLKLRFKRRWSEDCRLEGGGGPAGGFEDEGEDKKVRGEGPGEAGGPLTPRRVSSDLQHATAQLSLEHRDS
In short: as §1

[10] = target: T6, ETV3L (Homo sapiens, UniProt Q6ZN32 1-361); details: protein: recombinant; tags: N-terminal GST; dsDNA, one strand shown
T6 sequence: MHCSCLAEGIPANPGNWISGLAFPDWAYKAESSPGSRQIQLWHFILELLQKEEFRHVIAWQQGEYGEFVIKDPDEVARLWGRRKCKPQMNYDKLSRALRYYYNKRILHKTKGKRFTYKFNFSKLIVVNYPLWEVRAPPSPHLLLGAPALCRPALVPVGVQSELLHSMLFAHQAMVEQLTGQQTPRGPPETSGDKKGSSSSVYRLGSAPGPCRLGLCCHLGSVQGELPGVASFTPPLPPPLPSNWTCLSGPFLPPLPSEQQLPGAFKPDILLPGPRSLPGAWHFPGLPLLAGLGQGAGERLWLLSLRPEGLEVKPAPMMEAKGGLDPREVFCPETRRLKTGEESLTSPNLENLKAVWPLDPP
In short: as §1

[11] = target: T7, ETS2 (Homo sapiens, UniProt P15036 1-469); details: protein: recombinant; tags: N-terminal GST; dsDNA, one strand shown
T7 sequence: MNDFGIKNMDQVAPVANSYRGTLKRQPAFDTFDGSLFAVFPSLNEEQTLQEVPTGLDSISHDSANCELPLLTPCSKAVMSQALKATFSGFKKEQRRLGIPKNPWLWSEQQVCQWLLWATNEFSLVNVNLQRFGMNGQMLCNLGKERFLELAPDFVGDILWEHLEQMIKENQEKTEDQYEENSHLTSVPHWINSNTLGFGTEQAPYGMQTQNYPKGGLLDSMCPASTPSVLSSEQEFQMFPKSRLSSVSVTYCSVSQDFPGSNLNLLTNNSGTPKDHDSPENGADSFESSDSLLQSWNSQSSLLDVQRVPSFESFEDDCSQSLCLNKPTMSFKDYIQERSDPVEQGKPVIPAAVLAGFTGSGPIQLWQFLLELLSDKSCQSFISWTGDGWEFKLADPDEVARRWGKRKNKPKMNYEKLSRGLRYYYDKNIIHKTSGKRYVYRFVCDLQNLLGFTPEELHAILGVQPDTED
In short: as §1

[12] = target: T8, SPDEF (Homo sapiens, UniProt O95238 1-335); details: protein: recombinant; tags: N-terminal GST; dsDNA, one strand shown
T8 sequence: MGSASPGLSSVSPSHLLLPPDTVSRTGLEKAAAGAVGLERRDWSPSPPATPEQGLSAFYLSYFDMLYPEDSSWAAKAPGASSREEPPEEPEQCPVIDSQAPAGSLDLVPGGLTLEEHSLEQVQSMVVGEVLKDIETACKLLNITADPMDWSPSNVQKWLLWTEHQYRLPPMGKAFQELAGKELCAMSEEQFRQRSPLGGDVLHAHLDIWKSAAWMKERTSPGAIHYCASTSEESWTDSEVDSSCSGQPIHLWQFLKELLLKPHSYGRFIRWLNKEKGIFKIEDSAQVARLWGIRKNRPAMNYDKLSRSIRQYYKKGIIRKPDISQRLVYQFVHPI
In short: as §1

[13] = target: T9, ETV7 (Homo sapiens, UniProt Q9Y603 1-341); details: protein: recombinant; tags: N-terminal GST; dsDNA, one strand shown
T9 sequence: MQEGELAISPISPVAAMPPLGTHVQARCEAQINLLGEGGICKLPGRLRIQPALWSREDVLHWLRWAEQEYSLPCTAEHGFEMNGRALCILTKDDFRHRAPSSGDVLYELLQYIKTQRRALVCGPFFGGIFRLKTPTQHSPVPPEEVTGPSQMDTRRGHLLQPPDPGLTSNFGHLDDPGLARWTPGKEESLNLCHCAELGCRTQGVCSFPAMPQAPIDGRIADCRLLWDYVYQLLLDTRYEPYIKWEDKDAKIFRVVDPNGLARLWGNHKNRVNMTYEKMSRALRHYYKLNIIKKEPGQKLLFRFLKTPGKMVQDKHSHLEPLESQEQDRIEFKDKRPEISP
In short: as §1

[14] = target: T10, ELF5 (Homo sapiens, UniProt Q9UKW6-2 1-255); details: protein: recombinant; tags: N-terminal GST; dsDNA, one strand shown
T10 sequence: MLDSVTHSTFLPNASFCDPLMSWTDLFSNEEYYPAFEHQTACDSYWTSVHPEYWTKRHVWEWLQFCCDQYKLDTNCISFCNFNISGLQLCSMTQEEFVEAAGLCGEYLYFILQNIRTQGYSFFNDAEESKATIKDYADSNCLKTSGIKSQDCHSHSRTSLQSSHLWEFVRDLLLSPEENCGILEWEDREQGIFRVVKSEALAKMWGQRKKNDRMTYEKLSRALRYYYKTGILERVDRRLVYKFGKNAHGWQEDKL
In short: as §1

[15] = target: T11, ETV3 (Homo sapiens, UniProt P41162-2 1-143); details: protein: recombinant; tags: N-terminal GST; dsDNA, one strand shown
T11 sequence: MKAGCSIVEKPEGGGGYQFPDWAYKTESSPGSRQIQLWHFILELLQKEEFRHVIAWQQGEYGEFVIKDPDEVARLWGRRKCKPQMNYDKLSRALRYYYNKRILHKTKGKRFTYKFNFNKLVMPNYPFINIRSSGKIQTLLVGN
In short: as §1

[16] = target: ETV6 (Homo sapiens, UniProt P41212 1-452); details: protein: recombinant; tags: N-terminal GST; dsDNA, one strand shown
In short: as §1

[17] = target: CRX (Homo sapiens, UniProt O43186 1-299); details: protein: recombinant; tags: N-terminal GST; dsDNA, one strand shown
In short: as §1

Sequence of ELF4 (Q99607 whole entry): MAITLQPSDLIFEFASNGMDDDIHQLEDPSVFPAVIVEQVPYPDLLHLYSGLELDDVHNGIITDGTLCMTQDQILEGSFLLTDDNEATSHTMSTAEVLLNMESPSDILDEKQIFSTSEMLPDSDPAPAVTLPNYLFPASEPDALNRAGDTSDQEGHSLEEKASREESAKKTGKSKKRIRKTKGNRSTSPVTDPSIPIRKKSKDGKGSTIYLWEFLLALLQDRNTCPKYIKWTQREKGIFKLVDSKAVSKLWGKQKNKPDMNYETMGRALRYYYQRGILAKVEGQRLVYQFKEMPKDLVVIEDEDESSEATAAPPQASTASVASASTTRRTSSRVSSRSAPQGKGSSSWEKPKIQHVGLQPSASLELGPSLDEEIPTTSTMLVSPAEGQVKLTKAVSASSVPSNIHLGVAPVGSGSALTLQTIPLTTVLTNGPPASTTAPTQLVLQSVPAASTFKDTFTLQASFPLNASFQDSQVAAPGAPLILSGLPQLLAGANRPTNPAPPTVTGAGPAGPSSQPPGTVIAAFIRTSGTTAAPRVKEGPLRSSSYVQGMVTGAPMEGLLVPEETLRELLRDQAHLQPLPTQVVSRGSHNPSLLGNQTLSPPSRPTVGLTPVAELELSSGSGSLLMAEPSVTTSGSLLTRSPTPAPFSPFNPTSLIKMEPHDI
Sequence of HSF1 (Q00613 whole entry): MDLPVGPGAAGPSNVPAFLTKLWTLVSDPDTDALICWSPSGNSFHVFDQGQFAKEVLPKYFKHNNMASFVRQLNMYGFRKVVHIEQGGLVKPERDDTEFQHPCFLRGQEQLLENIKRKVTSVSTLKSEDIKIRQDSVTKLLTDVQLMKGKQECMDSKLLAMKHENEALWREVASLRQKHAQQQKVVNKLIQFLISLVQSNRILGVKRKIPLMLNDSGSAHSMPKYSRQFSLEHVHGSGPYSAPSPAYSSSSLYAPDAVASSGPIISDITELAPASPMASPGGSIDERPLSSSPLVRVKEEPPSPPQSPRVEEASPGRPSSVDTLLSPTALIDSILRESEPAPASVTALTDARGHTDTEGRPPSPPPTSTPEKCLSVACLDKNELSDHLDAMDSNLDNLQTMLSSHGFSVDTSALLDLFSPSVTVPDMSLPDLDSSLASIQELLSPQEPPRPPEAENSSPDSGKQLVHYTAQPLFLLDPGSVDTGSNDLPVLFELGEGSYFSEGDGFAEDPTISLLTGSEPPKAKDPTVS
Sequence of ETV1 (P50549 whole entry): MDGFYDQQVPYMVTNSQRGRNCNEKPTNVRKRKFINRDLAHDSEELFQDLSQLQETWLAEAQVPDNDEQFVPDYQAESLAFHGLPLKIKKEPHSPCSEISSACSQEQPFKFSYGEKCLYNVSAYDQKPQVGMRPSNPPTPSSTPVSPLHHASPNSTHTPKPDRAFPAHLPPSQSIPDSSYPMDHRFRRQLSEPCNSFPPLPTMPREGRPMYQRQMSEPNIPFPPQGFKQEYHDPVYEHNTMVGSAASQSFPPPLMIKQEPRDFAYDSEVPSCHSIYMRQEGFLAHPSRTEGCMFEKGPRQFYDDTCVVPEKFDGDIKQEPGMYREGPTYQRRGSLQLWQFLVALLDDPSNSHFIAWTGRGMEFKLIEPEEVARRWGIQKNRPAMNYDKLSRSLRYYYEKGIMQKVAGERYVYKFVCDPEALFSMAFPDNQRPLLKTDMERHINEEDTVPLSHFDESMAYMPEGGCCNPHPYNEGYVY
Sequence of ETV6 (P41212 whole entry): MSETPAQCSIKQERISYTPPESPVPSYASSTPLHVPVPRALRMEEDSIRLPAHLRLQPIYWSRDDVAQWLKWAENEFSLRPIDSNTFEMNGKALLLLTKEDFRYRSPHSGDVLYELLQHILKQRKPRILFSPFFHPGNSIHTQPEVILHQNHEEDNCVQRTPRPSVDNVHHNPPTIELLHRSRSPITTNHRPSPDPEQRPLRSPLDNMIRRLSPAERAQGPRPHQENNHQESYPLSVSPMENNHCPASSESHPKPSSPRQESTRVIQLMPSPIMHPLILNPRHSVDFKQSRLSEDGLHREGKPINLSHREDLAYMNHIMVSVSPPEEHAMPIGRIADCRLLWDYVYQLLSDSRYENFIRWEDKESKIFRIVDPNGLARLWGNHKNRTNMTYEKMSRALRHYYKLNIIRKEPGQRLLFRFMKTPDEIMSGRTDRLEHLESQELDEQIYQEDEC
Sequence of ETV5 (P41161 whole entry): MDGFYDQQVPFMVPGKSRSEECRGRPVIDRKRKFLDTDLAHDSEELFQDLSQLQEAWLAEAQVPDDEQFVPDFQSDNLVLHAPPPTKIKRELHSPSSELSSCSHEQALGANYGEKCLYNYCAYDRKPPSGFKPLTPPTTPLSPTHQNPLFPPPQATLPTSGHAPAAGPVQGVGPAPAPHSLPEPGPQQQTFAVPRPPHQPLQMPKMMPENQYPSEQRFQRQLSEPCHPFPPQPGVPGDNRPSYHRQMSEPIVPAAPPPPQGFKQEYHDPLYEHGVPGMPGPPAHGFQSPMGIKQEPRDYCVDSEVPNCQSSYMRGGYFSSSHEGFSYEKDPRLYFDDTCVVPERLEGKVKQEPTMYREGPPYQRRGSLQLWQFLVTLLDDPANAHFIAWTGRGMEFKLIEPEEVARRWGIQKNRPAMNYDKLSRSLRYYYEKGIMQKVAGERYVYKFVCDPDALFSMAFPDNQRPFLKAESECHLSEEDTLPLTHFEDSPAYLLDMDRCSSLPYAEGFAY
Sequence of CRX (O43186 whole entry): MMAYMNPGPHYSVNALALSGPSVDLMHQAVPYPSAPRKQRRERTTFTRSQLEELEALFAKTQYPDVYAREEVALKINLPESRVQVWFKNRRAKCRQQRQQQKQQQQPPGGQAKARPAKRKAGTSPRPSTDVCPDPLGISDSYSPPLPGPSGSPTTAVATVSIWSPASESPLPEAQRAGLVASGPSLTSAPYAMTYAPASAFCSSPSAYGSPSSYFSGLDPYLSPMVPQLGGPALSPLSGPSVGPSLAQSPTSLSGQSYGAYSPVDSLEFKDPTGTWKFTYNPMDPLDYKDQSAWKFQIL

Row | Sequence | binding signal [1] | binding signal [2] | binding signal [3] | binding signal [4] | binding signal [5] | binding signal [6] | binding signal [7] | binding signal [8] | binding signal [9] | binding signal [10] | binding signal [11] | binding signal [12] | binding signal [13] | binding signal [14] | binding signal [15] | binding signal [16] | binding signal [17]
1 | ACGCCC | 1.12 fold enrichment (6-mer frequency, TF over GST control) | 1.16 fold enrichment (6-mer frequency, TF over GST control) | 1 fold enrichment (6-mer frequency, TF over GST control) | 1.2 fold enrichment (6-mer frequency, TF over GST control) | 1.18 fold enrichment (6-mer frequency, TF over GST control) | 1.05 fold enrichment (6-mer frequency, TF over GST control) | 1.06 fold enrichment (6-mer frequency, TF over GST control) | 1.16 fold enrichment (6-mer frequency, TF over GST control) | 1.24 fold enrichment (6-mer frequency, TF over GST control) | 1.17 fold enrichment (6-mer frequency, TF over GST control) | 1.12 fold enrichment (6-mer frequency, TF over GST control) | 1.07 fold enrichment (6-mer frequency, TF over GST control) | 1.03 fold enrichment (6-mer frequency, TF over GST control) | 1.05 fold enrichment (6-mer frequency, TF over GST control) | 1.15 fold enrichment (6-mer frequency, TF over GST control) | 1.13 fold enrichment (6-mer frequency, TF over GST control) | –
2 | TTAGGT | – | 1.12 fold enrichment (6-mer frequency, TF over GST control) | 1.28 fold enrichment (6-mer frequency, TF over GST control) | 1.08 fold enrichment (6-mer frequency, TF over GST control) | 1.26 fold enrichment (6-mer frequency, TF over GST control) | 1 fold enrichment (6-mer frequency, TF over GST control) | 1.15 fold enrichment (6-mer frequency, TF over GST control) | 1.04 fold enrichment (6-mer frequency, TF over GST control) | 1.19 fold enrichment (6-mer frequency, TF over GST control) | – | 1.13 fold enrichment (6-mer frequency, TF over GST control) | 1.09 fold enrichment (6-mer frequency, TF over GST control) | 1.09 fold enrichment (6-mer frequency, TF over GST control) | 1.02 fold enrichment (6-mer frequency, TF over GST control) | 1.06 fold enrichment (6-mer frequency, TF over GST control) | 1.16 fold enrichment (6-mer frequency, TF over GST control) | 1.82 fold enrichment (6-mer frequency, TF over GST control)
3 | ACTGTT | 1.1 fold enrichment (6-mer frequency, TF over GST control) | 1.1 fold enrichment (6-mer frequency, TF over GST control) | 1.03 fold enrichment (6-mer frequency, TF over GST control) | 1.2 fold enrichment (6-mer frequency, TF over GST control) | 1.09 fold enrichment (6-mer frequency, TF over GST control) | 1.23 fold enrichment (6-mer frequency, TF over GST control) | 1.03 fold enrichment (6-mer frequency, TF over GST control) | 1.12 fold enrichment (6-mer frequency, TF over GST control) | 1.19 fold enrichment (6-mer frequency, TF over GST control) | 1.09 fold enrichment (6-mer frequency, TF over GST control) | 1.13 fold enrichment (6-mer frequency, TF over GST control) | 1.04 fold enrichment (6-mer frequency, TF over GST control) | 1.01 fold enrichment (6-mer frequency, TF over GST control) | 1.22 fold enrichment (6-mer frequency, TF over GST control) | 1.2 fold enrichment (6-mer frequency, TF over GST control) | 1.2 fold enrichment (6-mer frequency, TF over GST control) | –
